Screening data deposited in PubChem BioAssay by several laboratories.
The list is not random: actives were taken first. Their share in the collection is about 4.1%.
IDE cell activ = boosts human insulin-degrading enzyme activity in HEK cells | FAbeta-B cleavage, fluorescence polarization; 0% vehicle, 100% cell-free pure enzyme wells | activation, % at 5.96 µM | 0.073% of 340,000 active | AID 493087;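 active means activation above the mean of all tested compounds plus 3 SD, set per screening campaign, cut at about 17% in these data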
PolyA inh = blocks polyadenylation in yeast reporter cells; 0.02% of 300,000 active; S. cerevisiae SKY197-pL101 polyadenylation reporter, beta-gal luminescence; efflux-impaired pdr1/pdr3 knockout yeast; score 100 = 6 SD above DMSO; AID 1875; activity score, % at 12 µM;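 active means lowest replicate activity score at least 50, where 100 means six control SD above control mean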;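 further: yeast exposed to compound for 9 h at 30 °C; higher score means more reporter readthrough which indicates perturbed polyadenylation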
PfM18AAP inh = blocks P. falciparum M18 aspartyl aminopeptidase | recombinant PfM18AAP, H-Glu-NHMec fluorogenic cleavage | inhibition, % at 7.35 µM | 1.2% of 290,000 active;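 active means inhibition above the campaign mean inhibition over all tested compounds plus 3 SD, cut at about 28% in these data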
CaV13 ICDI inh = Primary screen for inhibitors of IQ motif and Ca2+-dependent inactivation inhibitor domain binding in CACNA1D, Förster resonance energy transfer in living cells, …. HEK cells, CFP/YFP FRET ICDI-IQ, plate reader, 10 min; percent FRET-ratio fall versus neutral wells. inhibition, % at 12.3 µM. 0.098% of 340,000 active. AID 743397;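 active means mean replicate inhibition of at least 30% and at least 1% of replicates passing that level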
ALR inh = inhibitors of human sulfhydryl oxidase ALR; P55789; purified ALR, DTT oxidation, H2O2 HRP-luminol luminescence; inhibition, % (test concentration not listed); 3.8% of 290,000 active;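 active means mean replicate inhibition above about 79%, with every replicate also reaching it, limit read from the data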
Target sequence (P55789 whole entry, looked up): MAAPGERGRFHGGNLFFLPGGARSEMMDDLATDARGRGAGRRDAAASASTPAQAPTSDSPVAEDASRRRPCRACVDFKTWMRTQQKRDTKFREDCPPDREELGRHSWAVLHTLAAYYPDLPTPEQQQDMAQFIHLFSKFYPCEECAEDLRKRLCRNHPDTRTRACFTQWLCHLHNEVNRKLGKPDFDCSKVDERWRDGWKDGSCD
IDE inh = cellular human IDE inhibition; P14735; HEK cells, FAbetaB cleavage, fluorescence polarization; inhibition, % at 5.59 µM; 0.41% of 320,000 active;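 active means percent inhibition above the average of all tested compounds plus 3 SD, set per screening campaign, cut at about 16% in these data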;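 further: IDE supplied by intact live HEK cells; FP after avidin binding of uncleaved biotin substrate so inhibition keeps polarization high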
Of the large screens only hits and unclear results are named; the others gave an inactive call.

CC(=O)N1CCN=C1SCc1c(F)cccc1Cl	ALR inh 98
CCCS(=O)(=O)c1ccc(COC(=O)c2ccc(NC(C)=O)cc2)cc1	none
Cc1ccc2[nH]cc(CCNC(=O)Nc3ccccc3)c2c1	ALR inh 98.1
COc1ccccc1S(=O)Cc1ccc(C(=O)NC2CCCC2)o1 (stereo not drawn)	ALR inh 94.3
CCOC(=O)C1=C(C)NC(C)=C(C(=O)OCC)C1C(=O)O	none (no result: PolyA inh)
O=C1C(=O)c2cccnc2-c2ncccc21	none (no result: IDE cell activ, PolyA inh, PfM18AAP inh, ALR inh, IDE inh)
CSc1nc(NCCOCCO)c2sc3nc(-c4ccco4)c4c(c3c2n1)CCC4	ALR inh 96.5
Cc1ccc(-c2nc3cc(N)ccc3o2)c(C)c1	ALR inh 99
Cc1c(C(=O)OCC(=O)NCc2ccc3c(c2)OCO3)cccc1[N+](=O)[O-]	none
Cc1n[nH]c(C)c1CCC(=O)N/N=C/C=C/c1ccccc1	none
Cc1ccc(CN2C(=O)CCC2C(=O)N2CCN(c3ccc(F)cc3)CC2)cc1 (stereo not drawn)	ALR inh 91.1 (no result: CaV13 ICDI inh)
CCNc1nc(NCC)n2c(SCC(=O)Nc3ccc(NC(C)=O)cc3)nnc2n1	ALR inh 97.5 (no result: PfM18AAP inh)
COc1cccc(CNC(=O)c2ccccc2SCC(=O)N2CCCC2)c1	PolyA inh inconclusive (no result: PfM18AAP inh)
COc1ccc(N2CCN(C(CNC(=O)C(=O)NCCCn3ccnc3)c3cccnc3)CC2)cc1 (stereo not drawn)	ALR inh 90
COc1ccc(C(=O)N2CCN(C)C(=O)[C@@H]2C)cc1OC1CCN(C(C)C)CC1	none
NC(N)=NCC(O)CN(c1ccccc1)c1ccccc1 (stereo not drawn)	ALR inh 99 (no result: IDE cell activ)
CCOC(=O)C(CSCC(=O)c1ccc(Br)cc1)NC(=O)OC(C)(C)C (stereo not drawn)	ALR inh 99 (no result: IDE cell activ, CaV13 ICDI inh)
Cc1ccccc1CSc1nnc(C)c(=O)[nH]1	ALR inh 90.8
O=c1c2ccccc2ncn1CCOc1ccccc1[N+](=O)[O-]	none
CC(=O)Oc1ccc(/C=N/NC(=O)C2CCCN2S(=O)(=O)c2ccc(Cl)cc2)cc1 (stereo not drawn)	ALR inh 100.3
COc1cc(/C=C2/SC(=Nc3ccc(O)cc3)NC2=O)cc(OC)c1O	PfM18AAP inh 33, IDE inh 58
Cc1ccc[n+](CC(=O)Nc2ccc(N(C)C)cc2)c1	ALR inh 100
CCN1CCN(C(=S)c2ccc(OCC(=O)Nc3ccc(OC)cc3)cc2)CC1	none
CCCC(=O)Nc1sc(C)c(-c2ccc(OC)cc2)c1C#N	none (no result: ALR inh)
CCOc1ccc(NC(=O)c2nn(C)c(C(=O)Nc3ccc(OCC)cc3)c2[N+](=O)[O-])cc1	none
COc1ccc(CN2C[C@H]3CON(C)[C@H]3C[C@H]2c2ccc(-c3ccccc3)cc2)cc1	none (no result: IDE cell activ, PolyA inh, PfM18AAP inh, ALR inh, IDE inh)
Nc1nc2ccc(S(=O)(=O)N3CCCCC3)cc2s1	ALR inh 97.7
Cc1ccc(/C=C/C(=O)c2ccccc(=O)c2O)c(C)c1	none
Cn1cnnc1Sc1nc2ccccc2nc1NS(=O)(=O)c1ccccc1	none
COc1ccc(CCC(=O)N2CCCC(Nc3ccccc3)C2)cc1OC (stereo not drawn)	ALR inh 98
O=c1ccn([C@@H]2O[C@H](CNCc3c(OCc4ccccc4F)ccc4ccccc34)[C@@H](O)[C@H]2O)c(=O)[nH]1	none (no result: IDE cell activ, PolyA inh, PfM18AAP inh, ALR inh, IDE inh)
CCN(CC)c1ccc(/C=C/c2ccc3ccc(OC)cc3[n+]2CC)cc1	ALR inh 99.1
Cc1ccc(C(=O)NC(=S)NNC(=O)c2ccccc2)cc1	ALR inh 98
O=C(Nc1ccc(O)cc1)C1CCCN1S(=O)(=O)c1ccc(F)cc1 (stereo not drawn)	ALR inh 98
CCn1c(=N)c(S(=O)(=O)c2ccccc2)cc2c(=O)n3ccccc3nc21	CaV13 ICDI inh 33
Cc1ccc(C(=O)COC(=O)CNC(=O)CNC(=O)c2ccc(C)cc2)cc1	none
O=C(CNS(=O)(=O)c1ccccc1)N/N=C/c1ccc(O)cc1	ALR inh 99.0
CC(C)NC(=O)c1ccc(-n2c(=S)[nH]c3ccccc3c2=O)cc1	none (no result: IDE cell activ, ALR inh)
COc1ccccc1-n1c(CCC(=O)O)ccc1-c1ccccc1	ALR inh 90.1
CCCCCCOc1ccc(/C(N)=N/O)cc1	ALR inh 99 (no result: CaV13 ICDI inh)
C=CCn1c(N)c(C(=O)NCc2ccco2)sc1=S	ALR inh 98
O=C(Cc1ccccc1)NCC(=O)N1CCCCCC1	none
COc1cccc(C(=O)N(Cc2ccc(N(C)C)cc2)C2CCS(=O)(=O)C2)c1 (stereo not drawn)	ALR inh 88
COc1cc(C(=S)N2CCC(C(N)=O)CC2)ccc1O	none (no result: PolyA inh)
CCOc1ccccc1NC(=O)COC(=O)C(CC)c1ccccc1 (stereo not drawn)	none (no result: PolyA inh)
